Source: PubChem
Only some compounds are listed: those with a hit (about 12% of all), similar ones and a draw of the others.
Sfp inh: blocks B. subtilis Sfp PPTase activity | Biochemical Sfp PPTase activity, qHTS | Q9F4F7 | AID 1490 | 3.5% of 310,000 active | Potency, µM, without a hit: largest response in the series, negative = inhibition, usual class: inhibitors;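 also: the enzyme is Sfp with the accession as filed and its product quenches rhodamine fluorescence; 0% = enzyme reaction without inhibitor and -100% = no enzyme wells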
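Sfp 15 nM + cpd, 15 min RT; start w/ rhodamine-CoA 5 uM, BHQ-2-YbbR 12.5 uM (final); 50 mM Hepes pH 7.6, 10 mM MgCl2, 0.01% NP-40, 0.01% BSA; read 525/598 nm at 0 and 30 min.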
BAZ2B inh: BAZ2B (human) inhibition; AlphaScreen BAZ2B-H3K14Ac peptide displacement; Potency, µM (top dose mostly 114 µM), for the others: at the highest dose activity change, negative = inhibition, actives largely listed as inhibitors; 4.4% of 360,000 active; AID 504333; also: % is scaled to controls: 0 for no effect and ±100 for the full control effect; nearly all actives have a fitted effect of over 60% in size
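BAZ2B (50 nM) with biotin-H3(5-23)K14Ac peptide (50 nM) in PBS pH 7.4, 0.01% Tween-20, preformed 30 min, then compound 30 min at room temperature; top concentration 110uM. AlphaScreen streptavidin donor/nickel chelate acceptor beads (10 ug/mL final), 20 min dark, signal read.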
HP1b binding inh: blocks HP1-beta chromodomain binding to methylated histone tails; P83916; AlphaScreen HP1-beta / biotin-H3K9me3 peptide binding; Potency, µM (series often up to 114 µM), for the others: top-dose activity change, negative = inhibition, hits mostly inhibitors; 0.56% of 390,000 active; also: nearly all actives have a fitted effect of over 70% in size
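HP1-beta protein (50 nM final) preincubated 30 min at room temperature with biotinylated H3(1-18)K9me3 peptide (50 nM) in PBS pH 7.4, 0.01% Tween-20, then compound added for 30 min. AlphaScreen streptavidin donor/nickel chelate acceptor beads (10 ug/mL final), 30 min dark, luminescence read.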
JMJD2A Tudor inh: JMJD2A Tudor domain (human) inhibition; AlphaScreen JMJD2A-Tudor / H3K4me3 peptide binding; Potency, µM (highest dose often 114 µM), for inactives: top-dose activity change, negative = inhibition, hits mostly inhibitors; 4.4% of 390,000 active; AID 504339; also: % is scaled to controls: 0 for no effect and ±100 for the full control effect; nearly all actives have a fitted effect of over 50% in size
G9a inh: inhibitors of human histone lysine methyltransferase G9a. 8.8% of 350,000 active. G9a H3K9 monomethylation, AlphaScreen, 2 h. Q96KQ7. Potency, µM (highest dose often 102 µM), for inactives: top-dose activity, negative = inhibition, hits mostly inhibitors; also: % is scaled to controls: 0 for no effect and ±100 for the full control effect; nearly all actives have a fitted effect of over 75% in size
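Quantitative HTS format: methyltransferase activity on a biotin-tagged H3K9 peptide is measured by AlphaScreen, using a rabbit anti-monomethyl-H3K9 antibody with streptavidin donor and anti-IgG acceptor beads. Final levels are 20 nM enzyme, 500 nM peptide, 20 uM SAM; 2 h RT.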
L3MBTL1 inh: blocks human L3MBTL1 | Potency, µM (doses to about 57.1 µM), inactives show at the highest dose activity, negative = inhibition, usual class: inhibitors | 0.66% of 230,000 active | AlphaScreen L3MBTL1–H3K9me1 peptide binding; also: % is scaled to controls: 0 for no effect and ±100 for the full control effect; nearly all actives have a fitted effect of over 60% in size
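L3MBTL1 50 nM + b-AHA-H3(1-15)K9me1 75 nM, 30 min RT; compound added, 30 min RT; streptavidin donor/Ni-chelate acceptor beads 10 ug/mL each final, 30 min RT dark; AlphaScreen read.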
* hit, by the source's call; ? = inconclusive; . = not tested or not shown; [ ] = remark or other dose. Calls follow the shape of the dose curve; as a rule, active = well fitted curve in the direction sought with a large enough effect; inconclusive = small, poorly fitted or top-dose-only effect, or another doubt; inactive = no such curve, though single readings can be large; an effect the other way counts as inactive or inconclusive. Potency is read from the fitted curve at half-maximal effect.

SMILES | Sfp inh | BAZ2B inh | HP1b binding inh | JMJD2A Tudor inh | G9a inh | L3MBTL1 inh
O=C(Nc1ccccc1Cl)c1ccccc1 | 9% | . | 21% | 3% | -8% | .
C[C@@H]1Cc2c(O)c(O)cc(O)c2C(=O)O1 | -9% | ? | ? | 56µM* | -151%[59 µM] | .
Cc1cc(C)cc(NC(=S)Nc2cccc3cnccc23)c1 | 25µM* | ? | ? | -31% | 18µM* | -29%
COc1cc(/C=N/n2cnn(Cc3ccccc3Cl)c2=S)cc(OC)c1OC | ? | -24% | -19% | -29% | 32µM* | -15%
O=c1c(-c2c(O)cc(O)c3c(=O)cc(-c4ccc(O)cc4)oc23)c(-c2ccc(O)cc2)oc2cc(O)cc(O)c12 | ? | 28µM* | -22% | 50µM* | ? | .
COC(=O)c1ccccc1NC(=O)N1CCN(c2ccc(OC)cc2)CC1 | 11% | ? | ? | ? | 40µM* | ?
[O-]/C(=C(\C(=S)Nc1cccc2ccccc12)[n+]1ccccc1)c1ccc2c(c1)OCCO2 | 45µM* | 56µM* | -16% | ? | 8.9µM* | .
CNC(=O)c1cc(C(=O)c2ccc(Cl)cc2)c[nH]1 | 1% | ? | 33% | -18% | -6% | .
O=C(NCCC1=CCCCC1)C(=O)NCC(c1ccco1)N1CCN(c2ccc(F)cc2)CC1 (stereo not given) | 17% | 12% | 11% | -20% | 11%[59 µM] | 5%
O=C(NNS(=O)(=O)c1ccc(Br)cc1)c1ccccc1-n1cccc1 | 28% | -29% | 21% | -11% | 15% | .
CCC1CCCCN1CCCNC(=O)c1ccc2c(c1)N(Cc1cccc(C)c1)C(=O)c1ccccc1S2(=O)=O (stereo not given) | . | -30% | 21% | -23% | -2%[59 µM] | .
COc1ccc(NC(=O)C2CCN(S(C)(=O)=O)CC2)c(OC)c1 | 4% | -12% | 38% | -14% | 89µM* | 0%
O=C(CSc1nnc(SCc2ccccc2)s1)N/N=C/C=C\c1ccco1 | 11µM* | 14µM* | ? | 13µM* | 10µM* | 13µM*
CC(=O)N(CCCN1CCOCC1)Cc1ccncc1 | 6% | ? | 26% | 0%[11.4 µM] | 50µM* | .
O=C(CCSc1ccccc1)Nc1nccs1 | 11% | -21% | 12% | -11% | -4%[59 µM] | .
COC(=O)C1=C(C)N(Cc2ccccc2)C(=NCc2ccc(OC)cc2)N[C@H]1c1ccccc1 | -15% | ? | -7% | ? | . | 1%
CN(Cc1nc2ccccc2c(=O)[nH]1)Cc1nc2ccsc2c(=O)[nH]1 | 19% | 40µM* | 14% | 79µM* | 24% | -5%
CN1CCC(N(C)S(=O)(=O)c2ccc(NC(=O)COc3ccc(Cl)cc3)cc2)CC1 | . | 0% | 20% | -19% | 16%[12.7 µM] | -9%
Cc1cc(NS(=O)(=O)c2ccc(NC(=S)NC(=O)c3cccnc3)cc2)no1 | -5% | ? | 7% | 32µM* | 45µM* | 7%
CSCc1c(C(=O)Nc2ccc3c(c2)OCO3)oc2ccccc12 | -1% | ? | -13% | ? | 35µM* | .
COc1ccc(CCN2CCCn3c2nc2c3c(=O)n(C)c(=O)n2C)cc1OC | 12% | -3% | 21% | -10% | -3% | .
O=C(Nc1ncc(S(=O)(=O)c2ccc([N+](=O)[O-])cc2)s1)c1ccc2ccccc2c1 | ? | -26% | 20% | -18% | 20%[59 µM] | 12%
COc1cc(NC(=O)Cn2nc(-c3ccc(F)cc3)ccc2=O)ccc1-n1cnnn1 | -17% | . | 32% | -15% | -5% | 4%
COc1ccc(OC)c(N2Cc3cc(C)c(C)cc3C2)c1 | 1% | ? | -20% | ? | 13µM* | -6%
O=C(CC(c1ccccc1)c1ccccc1O)NCc1ccccc1Cl (stereo not given) | 5% | 3% | 27% | -7% | 17%[59 µM] | 1%
Cc1cc(NS(=O)(=O)c2ccc(Nc3nc(-c4sc(C)nc4C)cs3)cc2)no1 | 0% | -2% | . | . | -13% | .
Nc1ccc(O)c(C(=O)O)c1 | 45µM* | . | . | . | 3.2µM* | .
CC(C)c1nn2c(=O)cc(COC(=O)c3cccc(NC(=O)CCc4ccccc4)c3)nc2s1 | . | -11% | 26% | 4% | 3%[12.7 µM] | .
